{
  "source": "PubChem BioAssay AID588382",
  "about": "(National Center for Advancing Translational Sciences (NCATS), 2011)",
  "note": "About 150 (12%) of roughly 1,300 compounds were called active. Entries that show only a call come without a potency. Roughly 30% stayed inconclusive and do not appear here. Calls follow the shape of the dose curve; as a rule, active = well fitted cell-killing curve with a large enough effect; inconclusive = small, poorly fitted or top-dose-only effect, or effect the other way; inactive = flat fitted curve, though single readings scatter. For the sample, actives were picked, then their nearest neighbours and some compounds at random.",
  "data": [
    {"test": "qHTS of small molecules that selectively kill Giardia lamblia: Hit Validation in HepG2 cytotox;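 also: compound exposure lasted overnight at 37 deg C; nearly all actives have a fitted effect of over 55% in size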; also: potency is read from the fitted curve at half-maximal effect", "conditions": "cell viability; Potency: HepG2 cytotoxicity; series mostly up to 38.3 µM", "outline": "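Counterscreen cytotoxicity: ATPLite luminescence (15 min, room temperature) measured in HepG2 cells exposed overnight at 37 deg C to pin-transferred compound (23 nL) after overnight pre-incubation.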", "values": [
      {"molecule": "CS(=O)(=O)N1CCN(c2ccccc2NC(=O)c2ccc([N+](=O)[O-])o2)CC1", "Potency": "inactive"},
      {"molecule": "O=[N+]([O-])c1nn(-c2ccc3c(c2)OCCO3)n(O)c1=NCc1ccccc1Cl", "Potency": "inactive"},
      {"molecule": "CN1C(=O)/C(=C/c2ccc(O)c([N+](=O)[O-])c2)NC1=S", "Potency": "inactive"},
      {"molecule": "O=C(CN(C1CCCCC1)S(=O)(=O)c1ccc(F)cc1)NCC1CCCO1", "note": "(configuration not stated)", "Potency": "4.65 µM (active)"},
      {"molecule": "C[C@H]1CN=C(N(C)C)N1CCC1CCCC1", "Potency": "inactive"},
      {"molecule": "COCCn1c(C)cc(C(=O)COc2cccnc2[N+](=O)[O-])c1C", "Potency": "inactive"},
      {"molecule": "COc1ccc(NC(=O)c2ccco2)c(NC(=O)c2ccc([N+](=O)[O-])cc2)c1", "Potency": "inactive"},
      {"molecule": "CC(C)(C)n1nc(-c2ccc(Cl)cc2)c2c(N)ncnc21", "Potency": "inactive"},
      {"molecule": "O=[N+]([O-])c1nn(-c2ccc3c(c2)OCCO3)n(O)c1=NCc1ccc(F)cc1", "Potency": "inactive"},
      {"molecule": "CCCCC(=O)Nc1ncc([N+](=O)[O-])s1", "Potency": "inactive"},
      {"molecule": "Nc1c(Cl)cc(C2=NCCn3c2c2ccc(C(F)(F)F)cc2[n+]3[O-])cc1Cl", "Potency": "inactive"},
      {"molecule": "O=[N+]([O-])c1ccc(CN2CCN(c3ccccc3Cl)CC2)o1", "Potency": "inactive"},
      {"molecule": "O=[N+]([O-])c1cc(/C=N/Nc2nc(N3CCCCC3)nc(N3CCCCC3)n2)ccc1O", "Potency": "inactive"},
      {"molecule": "O=[N+]([O-])c1nn(-c2ccccc2)[n+]([O-])c1N1CCN(c2ccccc2)CC1", "Potency": "inactive"},
      {"molecule": "Cc1ccc(S(=O)(=O)N2[C@@H](c3ccc(Cl)cc3)C(C(=O)O)=CC[C@H]2c2ccc(Cl)c(Cl)c2)cc1", "Potency": "inactive"},
      {"molecule": "O=C(COc1cccnc1[N+](=O)[O-])NCc1cccs1", "Potency": "inactive"},
      {"molecule": "Cc1cc2nc(-c3ccc[nH]c3=O)[nH]c2cc1C", "Potency": "2.33 µM (active)"},
      {"molecule": "Clc1ccc2c(N/N=C/c3cccc(Br)c3)ccnc2c1", "Potency": "11.7 µM (active)"},
      {"molecule": "COc1ccc(-c2cn3cc([N+](=O)[O-])ccc3n2)cc1OC", "Potency": "inactive"},
      {"molecule": "COc1ccc(NS(=O)(=O)c2ccc(C)cc2)c([N+](=O)[O-])c1", "Potency": "inactive"},
      {"molecule": "CCOC(=O)c1nc(C(=O)NCc2ccc(C)cc2)nc2ccccc12", "Potency": "inactive"},
      {"molecule": "Cc1cccc(N=Nc2c(C)c(C#N)c(O)[nH]c2=O)c1", "Potency": "inactive"},
      {"molecule": "CN(C)c1ccc(N=Nc2ccccc2C(=O)OCC(=O)N2CCCC2)cc1", "Potency": "inactive"},
      {"molecule": "Cc1ccc(CNC(=O)c2cc(-c3ccccc3C)n(CC3CC(c4cccc([N+](=O)[O-])c4)=NO3)n2)cc1", "note": "(configuration not stated)", "Potency": "inactive"},
      {"molecule": "O=C(Nc1nc2c(F)cccc2s1)c1ccc([N+](=O)[O-])o1", "Potency": "inactive"},
      {"molecule": "CC(NC(=O)COc1cccnc1[N+](=O)[O-])c1ccc(Cl)cc1Cl", "note": "(configuration not stated)", "Potency": "inactive"},
      {"molecule": "COc1cc(/C=C2\\SC(=O)N(c3ccc(Cl)cc3)C2=O)cc([N+](=O)[O-])c1O", "Potency": "inactive"},
      {"molecule": "CC1(C)Oc2cc3oc(-c4cc(O)cc(O)c4)cc3cc2CC1O", "note": "(configuration not stated)", "Potency": "5.85 µM (active)"},
      {"molecule": "Cc1ccc(CCN=c2c([N+](=O)[O-])nn(-c3ccccc3)n2O)cc1", "Potency": "inactive"},
      {"molecule": "CC(=O)Nc1nc(-c2cc([N+](=O)[O-])cs2)cs1", "Potency": "inactive"},
      {"molecule": "O=C(c1ccc([N+](=O)[O-])o1)N1CCN(Cc2ccccc2)CC1", "Potency": "inactive"},
      {"molecule": "CN(C)c1ccc(C2Nc3cccc4cccc(c34)N2)cc1", "Potency": "inactive"},
      {"molecule": "O=C(CSc1cccc[n+]1[O-])Nc1cc2c(cc1Cl)C(=O)c1ccccc1C2=O", "Potency": "inactive"},
      {"molecule": "Cc1ccc(-n2c(C)cc(C(=O)COc3cccnc3[N+](=O)[O-])c2C)cc1", "Potency": "inactive"},
      {"molecule": "CCc1cccc(N=c2c([N+](=O)[O-])nn(-c3ccc4c(c3)OCCO4)n2O)c1", "Potency": "inactive"},
      {"molecule": "CCCCCCCC(=O)N/N=C/c1ccc([N+](=O)[O-])o1", "Potency": "inactive"},
      {"molecule": "Cc1oc2cc([N+](=O)[O-])c(O)c([N+](=O)[O-])c2c1C(=O)c1ccc(Cl)cc1", "Potency": "inactive"},
      {"molecule": "CN(C(=O)CSc1nc2ccc([N+](=O)[O-])cc2s1)C1CCS(=O)(=O)C1", "note": "(configuration not stated)", "Potency": "inactive"},
      {"molecule": "O=C(NN1C(=O)c2ccccc2NC1c1ccc([N+](=O)[O-])o1)c1ccc([N+](=O)[O-])cc1", "note": "(configuration not stated)", "Potency": "inactive"},
      {"molecule": "O=[N+]([O-])c1ccc(/C=N/Nc2nc(N3CCCCC3)nc(N3CCCCC3)n2)o1", "Potency": "inactive"},
      {"molecule": "Cc1ccc([C@@H]2CC=C(C(=O)O)CN2S(=O)(=O)c2ccc(C)cc2)cc1", "Potency": "inactive"},
      {"molecule": "COc1ccccc1C(=O)NC(=O)OCCn1c(C)cnc1[N+](=O)[O-]", "Potency": "inactive"},
      {"molecule": "O=[N+]([O-])c1nn(-c2ccc3c(c2)OCCO3)n(O)c1=NC1CCCCCC1", "Potency": "inactive"},
      {"molecule": "Cc1ccc(N=c2c([N+](=O)[O-])nn(-c3ccc4c(c3)OCCO4)n2O)cc1F", "Potency": "inactive"},
      {"molecule": "C[C@@H]1CN([C@H](C)CO)C(=O)c2cc(NC(=O)Nc3ccc4c(c3)OCO4)ccc2O[C@H]1CN(C)Cc1ccncc1", "Potency": "inactive"},
      {"molecule": "COc1ccc(-n2nc([N+](=O)[O-])c(=NCCc3ccc(C)cc3)n2O)cc1", "Potency": "inactive"},
      {"molecule": "CSC1SCC2C(=O)N(C)C(C(C)C)C(=O)OCC(NC(=O)c3cnc4ccccc4n3)C(=O)NC(C)C(=O)N(C)C1C(=O)N(C)C(C(C)C)C(=O)OCC(NC(=O)c1cnc3ccccc3n1)C(=O)NC(C)C(=O)N2C", "note": "(configuration not stated)", "Potency": "0.0117 µM (active)"},
      {"molecule": "CC(=O)NC(Cc1ccc(F)cc1)C(=O)NC1CCN(c2ncccc2[N+](=O)[O-])CC1", "note": "(configuration not stated)", "Potency": "inactive"},
      {"molecule": "O=C(CSc1ccsc1[N+](=O)[O-])NCc1ccccc1", "Potency": "inactive"},
      {"molecule": "CCc1nc2cc([N+](=O)[O-])c([N+](=O)[O-])cc2[nH]1", "Potency": "inactive"},
      {"molecule": "O=C(Cc1ccc([N+](=O)[O-])cc1)N/N=C/c1ccc([N+](=O)[O-])o1", "Potency": "5.21 µM (active)"},
      {"molecule": "O=C(NCCO)c1ccc2c3n(nc2c1)-c1ccccc1CO3", "Potency": "2.93 µM (active)"},
      {"molecule": "CCC(=O)N1CCN(c2ccc(NC(=O)c3ccc([N+](=O)[O-])o3)cc2Cl)CC1", "Potency": "3.69 µM (active)"},
      {"molecule": "CC(NC(=O)C12CC3CC(CC(C3)C1)C2)C(=O)NN=Cc1ccc([N+](=O)[O-])o1", "note": "(configuration not stated)", "Potency": "inactive"},
      {"molecule": "Cn1nc(-c2cccnc2)nc2c(=O)n(C)c(=O)nc1-2", "Potency": "3.69 µM (active)"},
      {"molecule": "COc1cc(NC(=O)c2ccc([N+](=O)[O-])o2)ccc1NC(=O)c1cccs1", "Potency": "14.7 µM (active)"},
      {"molecule": "O=C(Cc1c(F)cccc1Cl)Nc1ncc([N+](=O)[O-])s1", "Potency": "inactive"},
      {"molecule": "CCOc1ccc(NC(=O)C(C)C(Cc2ccc(C)cc2)C(=O)O)cc1", "note": "(configuration not stated)", "Potency": "inactive"},
      {"molecule": "COc1ccc(-n2nc([N+](=O)[O-])c(=NCc3cccnc3)n2O)cc1", "Potency": "inactive"},
      {"molecule": "O=C(N/N=C/c1cc2c(cc1[N+](=O)[O-])OCO2)c1ccccn1", "Potency": "inactive"},
      {"molecule": "O=C(N/N=C\\c1ccc([N+](=O)[O-])s1)c1cncc(Br)c1", "Potency": "7.36 µM (active)"},
      {"molecule": "C=CCNC(=O)c1ccccc1NC(=O)COc1ccccc1", "Potency": "inactive"}
    ]}
  ]
}
